Experimental findings from PubChem BioAssay (Tox21) are described below.

Several values for one entry are separate records, joined by “and”; a condition that tells them apart may be missing. Equal entries are not always repeated. Inconclusive results are not listed. Where a call stands in place of a potency, no number is given. Where a structure was tested more than once in an assay, its records may differ in their call. Activity calls are given as the source filed them. Calls follow the shape of the dose curve; as a rule, active = well fitted cell-killing curve with a large enough effect in the repeat runs; inconclusive = weak or mixed curves, or effect the other way; inactive = no such curve, though single readings can be large or run the other way.
Potency is read from the fitted curve at half-maximal effect.

The nature of this test: qHTS assay to identify small molecule agonists of the estrogen receptor alpha (ER-alpha) signaling pathway in the presence of an antagonist - cell viability counter screen (AID 1259386).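 Also: cells exposed to compounds for 22 h at 37 °C before the viability read; nearly all actives have a fitted effect of over 30% in size.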 Particulars: VM7Luc4E2 viability, CellTiter-Fluor fluorescence, 22 h; series mostly up to 92.4 µM. The source says:
National Center for Advancing Translational Sciences [NCATS]
NIH Chemical Genomics Center [NCGC]
U.S. Environmental Protection Agency [EPA]
National Institutes of Environmental Health Sciences [NIEHS]
National Toxicology Program [NTP]
U.S. Food and Drug Administration [FDA]
Estrogen receptor (ER), a member of nuclear hormone receptor plays an important role in development, metabolic homeostasis and reproduction. Two subtypes of ER, ER-alpha and ER-beta, have similar expression patterns with some uniqueness in both types. Endocrine disrupting chemicals (EDCs) and their interactions with steroid hormone receptors like ER causes disruption of normal endocrine function. Therefore, it is important to understand the effect of environmental chemicals in ER signaling pathway. For identifying ER agonists, VM7Luc4E2 cell line has been used in the current assay.
VM7Luc4E2 cell line (provided by Denison MS, University of California) endogenously expresses full-length ER-alpha and is stably transfected with a plasmid containing four estrogen responsive elements (ERE) upstream of a luciferase reporter gene. This current screening for measuring luciferase reporter gene activity using VM7Luc4E2 cells against Tox21 10K library collection is a confirmation study on agonist mode screening in presence of ER-antagonist (ICI-182,780) at 10.0nM final concentration. The cytotoxicity of the compounds was tested in parallel by measuring the cell viability using CellTiter-Fluor assay system (Promega, Madison, WI) in the same wells.
Tox21 Assay Protocol Summary:
VM7Luc4E2 cells were cultured in phenol red free assay medium containing 10% charcoal stripped FBS for 5 days prior to the assay. The cells were dispensed at 4,000 cells in 4uL of assay medium per well into white wall/solid-bottom 1536-well plates (Corning Life Sciences, Corning, NY) using a Multidrop Combi (Thermo Fisher Scientific Inc., Waltham, MA) dispenser. After the assay plates were incubated at 37C and 5% CO2 for 24hr, 1uL of 10.0nM (final concentration) ICI-182,780 or assay buffer was added using two separate tips of Flying Reagent Dispenser (FRD, Aurora Discovery, San Diego, CA). Then 23nL of compounds dissolved in DMSO at 15 concentrations and positive controls or DMSO only was transferred to the assay plates by a Pintool station (Wako, San Diego, CA). The assay plates were incubated at 37C and 5% CO2 for 22hr. After 21hr incubation at 37C, 1uL/well CellTiter-Fluor reagent (Promega Corporation, Madison, WI) was added to each well using FRD and after 1hr incubation at 37C and 5% CO2, the fluorescence signal was measured on ViewLux plate reader (PerkinElmer, Shelton, CT).
(In general: qHTS replaces the single test concentration by a dilution series.)
`CCCCCC[n+]1ccccc1`: the Potency entry was “inactive”. To `CC(=O)O` belongs “inactive”; to `CC[n+]1ccccc1`, “inactive and 42.9 µM (active)”. For `CCCC[n+]1cccc(C)c1`, the Potency entry was “inactive”. To `CC[N+]1(C)CCCC1` belongs “inactive”; to `CC(=O)[O][Hg][c]1ccccc1`, 7.63 µM (active) and 13.7 µM (active) and 26.6 µM (active); to `CCCC[n+]1ccccc1`, “inactive”. With `CCCC[N+]1(C)CCCCC1`, the Potency result is “inactive”. To `Nc1ccc(-c2ccc(N)c(Cl)c2)cc1Cl` belongs “inactive”. For the molecule `O=[N+]([O-])c1ccccc1O`, the Potency entry was “inactive”. To `C1CCC(NC2CCCCC2)CC1` belongs “inactive”. For `CCCCn1cc[n+](C)c1`, the Potency entry was “inactive”. To `CCCCCCCCCCCCOS(=O)(=O)O` belongs “inactive”. In the case of `O=C(O)COc1ccc(Cl)cc1Cl`, the Potency result is “inactive”. To `CCCC[n+]1ccccc1C` belongs “inactive”; to `CNC`, “inactive”. As to `COc1ccc(N)cc1`, the Potency entry was “inactive”. To `CCn1cc[n+](C)c1C` belongs “inactive”; to `Cc1cc(Cl)ccc1N`, “inactive”. To `Cc1cc(-c2ccc(N)c(C)c2)ccc1N` belongs “inactive”. Regarding `O=c1nc(O)n(Cl)c(=O)n1Cl`, the Potency result is “inactive”. Take `OCCOc1ccccc1`: the Potency result was “inactive”.

For the molecule `O=[N+]([O-])O`, the Potency result was “inactive”.

`CCCn1cc[n+](C)c1`: the Potency result is “inactive”. To `CCCCCCCCCCCC(=O)O` belongs “inactive”; to `Nc1ccccc1`, “inactive”. As to `CCOP(=S)(OCC)Oc1ccc2c(C)c(Cl)c(=O)oc2c1`, the Potency entry is “inactive”. To `Oc1ccccc1-c1ccccc1` belongs “inactive”; to `CCCC[n+]1ccc(C)cc1`, “inactive”; to `Nc1ccc(-c2ccc(N)cc2)cc1`, “inactive”. To `O=C(O)C(Cl)(Cl)Cl` belongs “inactive”; to `O=C(O)c1ccccc1O`, “inactive”; to `CC[N+](CC)(CC)CC`, “inactive”.

Turning to `CCCCCCCCCCCCCC[P+](CCCCCC)(CCCCCC)CCCCCC`, the Potency was 9.73 µM (active) and 21.9 µM (active) and 6.85 µM (active).

As to `CCC[N+]1(C)CCCCC1`, the Potency entry was “inactive”. To `O=C(O)CC(O)(CC(=O)O)C(=O)O` belongs “inactive”; to `CCCCCCCCCCCCCCCCn1cc[n+](C)c1`, “inactive and 55 µM (active) and 21.7 µM (active)”. To `C=CCOC(Cn1ccnc1)c1ccc(Cl)cc1Cl` (stereo not given) belongs “inactive”; to `CCC[N+]1(C)CCCC1`, “inactive”; to `Nc1ccc(Cl)cc1`, “inactive”.
